Data reported in PubChem BioAssay (NCI).
This is part of a sample that, as a whole, favours compounds with a hit. Of some 83,000 tested, about 20% had one in any assay.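 In brief: 96-well plates, 48 h treatment, single concentration, percent growth endpoint.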 The source made the active and inactive calls. How the source made its calls: active means growth percent below 10; inactive means the rest.

How the values were obtained:
Assay in all cases: NCI-60 one-dose screen, 48 h (100 = growth as untreated, 0 = no growth, -100 = all killed)
Conditions in all cases: 10 µM unless noted
SK-MEL-2 melanoma = test system: SK-MEL-2 melanoma
EKVX NSCLC = test system: EKVX NSCLC
SN12C renal = test system: SN12C renal
UO-31 renal = test system: UO-31 renal
TK-10 renal = test system: TK-10 renal
ACHN renal = test system: ACHN renal
CAKI-1 renal = test system: CAKI-1 renal
A498 renal = test system: A498 renal
CCRF-CEM leukemia = test system: CCRF-CEM leukemia
MOLT-4 leukemia = test system: MOLT-4 leukemia
SR leukemia = test system: SR leukemia
RPMI-8226 leukemia = test system: RPMI-8226 leukemia
OVCAR-8 ovarian = test system: OVCAR-8 ovarian
OVCAR-5 ovarian = test system: OVCAR-5 ovarian
OVCAR-4 ovarian = test system: OVCAR-4 ovarian
SK-OV-3 ovarian = test system: SK-OV-3 ovarian
IGROV1 ovarian = test system: IGROV1 ovarian
OVCAR-3 ovarian = test system: OVCAR-3 ovarian
HS 578T breast = test system: HS 578T breast
NCI/ADR-RES ovarian = test system: NCI/ADR-RES ovarian

Measured: growth

O=C(N1c2ccccc2Sc2ccccc21)n1ccc2cccnc21
inactive: SK-MEL-2 melanoma 73.6% | EKVX NSCLC 79.3% | SN12C renal 81.1% | UO-31 renal 55.6% | TK-10 renal 90.7% | ACHN renal 88.2% | CAKI-1 renal 53.6% | A498 renal 109% | CCRF-CEM leukemia 63.2% | MOLT-4 leukemia 38.3% | SR leukemia 12.1% | RPMI-8226 leukemia 40.4% | OVCAR-8 ovarian 88.1% | OVCAR-5 ovarian 98.5% | OVCAR-4 ovarian 65.6% | SK-OV-3 ovarian 79.9% | IGROV1 ovarian 72% | OVCAR-3 ovarian 82% | HS 578T breast 70.7% | NCI/ADR-RES ovarian 57.7%

CC1CN(c2oc(-c3ccc([N+](=O)[O-])cc3)nc2C#N)CC(C)O1 (stereo not given)
inactive: SK-MEL-2 melanoma 103% | EKVX NSCLC 95.2% | SN12C renal 91.5% | UO-31 renal 81.7% | TK-10 renal 109% | ACHN renal 108% | CAKI-1 renal 98.2% | A498 renal 97.2% | CCRF-CEM leukemia 100% | MOLT-4 leukemia 99.8% | SR leukemia 83.3% | RPMI-8226 leukemia 101% | OVCAR-8 ovarian 103% | OVCAR-5 ovarian 107% | OVCAR-4 ovarian 102% | SK-OV-3 ovarian 110% | IGROV1 ovarian 103% | OVCAR-3 ovarian 110% | HS 578T breast 94.4% | NCI/ADR-RES ovarian 95.4%

Cc1ccc(Cc2cnc(NC(=O)c3ccc(/C=C4\SC(=S)N(C)C4=O)cc3)s2)cc1
active: OVCAR-3 ovarian 3.26% | NCI/ADR-RES ovarian -28.5%
inactive: SK-MEL-2 melanoma 25.6% | EKVX NSCLC 60% | SN12C renal 30.8% | UO-31 renal 37.7% | TK-10 renal 61.5% | ACHN renal 31.1% | CAKI-1 renal 38.4% | A498 renal 107% | CCRF-CEM leukemia 32.3% | MOLT-4 leukemia 24.1% | SR leukemia 30% | RPMI-8226 leukemia 31.4% | OVCAR-8 ovarian 35.3% | OVCAR-5 ovarian 34.3% | OVCAR-4 ovarian 48.2% | SK-OV-3 ovarian 29.3% | IGROV1 ovarian 33% | HS 578T breast 39.2%

CC(/C=C1\SC(=S)N(CCCC(=O)NC(CC(C)C)C(=O)O)C1=O)=C\c1ccccc1 (stereo not given)
inactive: SK-MEL-2 melanoma 101% | EKVX NSCLC 101% | SN12C renal 90.2% | UO-31 renal 64.4% | TK-10 renal 131% | ACHN renal 54.1% | CAKI-1 renal 79.5% | A498 renal 145% | CCRF-CEM leukemia 89.7% | MOLT-4 leukemia 54.9% | SR leukemia 101% | RPMI-8226 leukemia 77.6% | OVCAR-8 ovarian 87.5% | OVCAR-5 ovarian 111% | OVCAR-4 ovarian 99.8% | SK-OV-3 ovarian 106% | IGROV1 ovarian 109% | OVCAR-3 ovarian 91.3% | HS 578T breast 97.5% | NCI/ADR-RES ovarian 94.1%

CC12CC[C@@H]3[C@]4(C)COC(c5cn[nH]c5-c5cccc(Br)c5)O[C@@H]4CC[C@@]3(C)[C@@H]1CC(C1=CCOC1=O)O2 (stereo not given in full)
active: CCRF-CEM leukemia 9.66% | MOLT-4 leukemia 4.43%
inactive: SK-MEL-2 melanoma 31.6% | EKVX NSCLC 28.2% | SN12C renal 43.3% | UO-31 renal 14.9% | TK-10 renal 58.6% | ACHN renal 26.5% | CAKI-1 renal 39.9% | A498 renal 81.8% | SR leukemia 28% | RPMI-8226 leukemia 13.2% | OVCAR-8 ovarian 31% | OVCAR-5 ovarian 76.8% | OVCAR-4 ovarian 25.4% | SK-OV-3 ovarian 53.8% | IGROV1 ovarian 48.7% | OVCAR-3 ovarian 40.6% | HS 578T breast 51.5% | NCI/ADR-RES ovarian 25.3%

CCCCn1c(O)c(N=Nc2nc(-c3cc4ccccc4oc3=O)cs2)c2cc(Br)ccc21
inactive: SK-MEL-2 melanoma 116% | EKVX NSCLC 97.1% | SN12C renal 101% | UO-31 renal 85% | TK-10 renal 115% | ACHN renal 106% | CAKI-1 renal 102% | A498 renal 103% | CCRF-CEM leukemia 104% | MOLT-4 leukemia 107% | SR leukemia 103% | RPMI-8226 leukemia 108% | OVCAR-8 ovarian 113% | OVCAR-5 ovarian 96.2% | OVCAR-4 ovarian 111% | SK-OV-3 ovarian 124% | IGROV1 ovarian 114% | OVCAR-3 ovarian 99.1% | HS 578T breast 108% | NCI/ADR-RES ovarian 102%

C#C[C@]1(O)CC[C@H]2[C@@H]3CC=C4c5sc(-c6ccc([N+](=O)[O-])cc6)nc5CC[C@]4(C)[C@H]3CC[C@@]21C
active: SK-MEL-2 melanoma -42.8% | EKVX NSCLC -61.6% | UO-31 renal -44.8% | ACHN renal 3.11% | A498 renal 6.18% | CCRF-CEM leukemia 9.17% | SR leukemia 1.72% | RPMI-8226 leukemia -10.7% | OVCAR-3 ovarian -25.2%
inactive: SN12C renal 57% | TK-10 renal 52% | CAKI-1 renal 23.1% | MOLT-4 leukemia 10% | OVCAR-8 ovarian 11.3% | OVCAR-5 ovarian 12.5% | OVCAR-4 ovarian 46.5% | SK-OV-3 ovarian 53% | IGROV1 ovarian 26.4% | HS 578T breast 29.6% | NCI/ADR-RES ovarian 25.7%

CC1(C)CC[C@]2(C(=O)O)CC[C@]3(C)C(=CCC4[C@@]5(C)C[C@@H](O)[C@@H]6OC(c7ccc(F)cc7)OC[C@@]6(C)C5CC[C@]43C)C2C1 (stereo not given in full)
active: MOLT-4 leukemia 8.69% | SR leukemia 7.73% | RPMI-8226 leukemia 9.02%
inactive: SK-MEL-2 melanoma 18.1% | EKVX NSCLC 20.5% | SN12C renal 31.8% | UO-31 renal 25.6% | TK-10 renal 26.9% | ACHN renal 13.3% | CAKI-1 renal 33.6% | A498 renal 46.8% | CCRF-CEM leukemia 14.6% | OVCAR-8 ovarian 29.3% | OVCAR-5 ovarian 63.4% | OVCAR-4 ovarian 44% | SK-OV-3 ovarian 85.7% | IGROV1 ovarian 43.4% | OVCAR-3 ovarian 24% | HS 578T breast 48.1% | NCI/ADR-RES ovarian 30.2%

COc1cc(/C=C/C(=O)c2ccc(C)cc2)ccc1Oc1nc(Nc2ccc(F)cc2)nc(N(C)C)n1
inactive: SK-MEL-2 melanoma 44.9% | EKVX NSCLC 60.6% | SN12C renal 17.4% | UO-31 renal 36.2% | TK-10 renal 77.3% | CAKI-1 renal 35.6% | A498 renal 66.3% | CCRF-CEM leukemia 17% | OVCAR-8 ovarian 38% | OVCAR-5 ovarian 79.1% | OVCAR-4 ovarian 39.4% | SK-OV-3 ovarian 79.4% | IGROV1 ovarian 57.8% | OVCAR-3 ovarian 52.4% | HS 578T breast 41.7% | NCI/ADR-RES ovarian 38.1%
active: ACHN renal 3.65% | MOLT-4 leukemia 9.34% | SR leukemia 3.88% | RPMI-8226 leukemia -1.89%

O=c1cc(-c2ccccc2)oc2cc(OCCCC[P+](c3ccccc3)(c3ccccc3)c3ccccc3)cc(O)c12
active: SK-MEL-2 melanoma -94.1% | EKVX NSCLC -97.6% | SN12C renal -49.5% | UO-31 renal -97.1% | TK-10 renal -81.8% | ACHN renal -100% | CAKI-1 renal -97.1% | A498 renal -83.3% | CCRF-CEM leukemia -75.9% | MOLT-4 leukemia -41.7% | SR leukemia -39.8% | RPMI-8226 leukemia -66.7% | OVCAR-8 ovarian -61.1% | OVCAR-5 ovarian -97.7% | OVCAR-4 ovarian -69.1% | SK-OV-3 ovarian -83.4% | IGROV1 ovarian -75.7% | OVCAR-3 ovarian -94% | HS 578T breast -35.2% | NCI/ADR-RES ovarian -68.3%

CN(C)c1nc(NCCNS(=O)(=O)c2ccc(C3=Nc4c(N)nc(N)nc4NC(c4ccc(Cl)cc4)C3)cc2)nc(Nc2ccc(F)cc2)n1 (stereo not given)
inactive: EKVX NSCLC 43.3% | SN12C renal 47.1% | UO-31 renal 81.1% | TK-10 renal 79.6% | ACHN renal 73.8% | CAKI-1 renal 72.4% | A498 renal 76.5% | CCRF-CEM leukemia 14% | OVCAR-8 ovarian 46.2% | OVCAR-5 ovarian 72.6% | OVCAR-4 ovarian 45.6% | SK-OV-3 ovarian 90.3% | IGROV1 ovarian 51.5% | OVCAR-3 ovarian 51.9% | HS 578T breast 56.3% | NCI/ADR-RES ovarian 94.4%
active: SK-MEL-2 melanoma -2.74% | MOLT-4 leukemia 7.27% | SR leukemia 0.305% | RPMI-8226 leukemia -2.32%

O=C(COc1ccc(NC(=O)Nc2ccc(Cl)c(Cl)c2)cc1)N=Nc1c(O)[nH]c2ccc(Br)cc12
inactive: UO-31 renal 51.1% | ACHN renal 12.5% | NCI/ADR-RES ovarian 82.4%
active: SK-MEL-2 melanoma -71.6% | EKVX NSCLC 4.88% | SN12C renal -20.9% | TK-10 renal -0.92% | CAKI-1 renal 0.251% | A498 renal -54.9% | CCRF-CEM leukemia 9.52% | MOLT-4 leukemia -3.16% | SR leukemia 3.18% | RPMI-8226 leukemia 3.61% | OVCAR-8 ovarian -59.9% | OVCAR-5 ovarian -44.5% | OVCAR-4 ovarian -27% | SK-OV-3 ovarian -43.3% | IGROV1 ovarian -51% | OVCAR-3 ovarian -76.4% | HS 578T breast -5.94%

COc1ccc2c(c1)c(-c1cc3nc(-c4cn(C)c5ncccc45)cc(N)n3n1)cn2C
inactive: A498 renal 16.6%
active: SK-MEL-2 melanoma -71.9% | EKVX NSCLC -22.8% | SN12C renal -60.2% | UO-31 renal -62.1% | TK-10 renal -27.8% | ACHN renal -100% | CAKI-1 renal -35.9% | CCRF-CEM leukemia -22% | MOLT-4 leukemia -42.5% | SR leukemia -19.3% | RPMI-8226 leukemia -20.6% | OVCAR-8 ovarian -41.5% | OVCAR-5 ovarian -7.9% | OVCAR-4 ovarian -5.11% | SK-OV-3 ovarian -57% | IGROV1 ovarian -58.1% | OVCAR-3 ovarian -12.4% | HS 578T breast -26.8% | NCI/ADR-RES ovarian 9.49%

COc1ccc(-c2ccnc(SCc3cc4ccccc4[nH]c3=O)n2)cc1
inactive: SK-MEL-2 melanoma 67.2% | EKVX NSCLC 69.8% | SN12C renal 49.1% | UO-31 renal 68.4% | TK-10 renal 85.2% | ACHN renal 74.4% | CAKI-1 renal 55.1% | A498 renal 93.2% | CCRF-CEM leukemia 48.1% | MOLT-4 leukemia 11.1% | SR leukemia 14.9% | RPMI-8226 leukemia 65.5% | OVCAR-8 ovarian 56.3% | OVCAR-5 ovarian 82.1% | OVCAR-4 ovarian 41.5% | SK-OV-3 ovarian 82.4% | IGROV1 ovarian 75% | OVCAR-3 ovarian 81.6% | HS 578T breast 48.2% | NCI/ADR-RES ovarian 26.9%

O=C(c1ccc(OCCN2CCOCC2)cc1)C1[C@H](c2ccc(Cl)cc2)[C@@H](c2ccccc2)NC12C(=O)Nc1ccc(Br)cc12 (stereo not given in full)
inactive: SK-MEL-2 melanoma 28.3% | EKVX NSCLC 19.8% | UO-31 renal 15.1% | TK-10 renal 40.2% | CAKI-1 renal 15.4% | A498 renal 91.5% | CCRF-CEM leukemia 20.7% | OVCAR-8 ovarian 28.6% | OVCAR-5 ovarian 41.3% | OVCAR-4 ovarian 50.3% | SK-OV-3 ovarian 37% | IGROV1 ovarian 22.6% | OVCAR-3 ovarian 29.5% | HS 578T breast 57.2% | NCI/ADR-RES ovarian 18.4%
active: SN12C renal -8.07% | ACHN renal 5.53% | MOLT-4 leukemia -33.9% | SR leukemia -45.3% | RPMI-8226 leukemia 9.08%
